{"source": "PubChem BioAssay", "key": {"[1]": {"assay": "growth loss of phage-infected RecBCD+ E. coli, confirmation, RecBCD inhibitor project, absorbance, E. coli V66, T4 gene 2 phage (AID 651982;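 active = mean inhibition over triplicates exceeding the hit threshold derived in the original primary screen, cut at about 11% in these data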)", "settings": "E. coli V66 + T4 2- phage, growth OD; at 11.9 µM; hits give high values"}, "[2]": {"assay": "E. coli viability inhibition, counter-screen for RecBCD inhibitor project, absorbance, high throughput (AID 651983; in the data active = inhibition above about 20%;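 note: E. coli strain V66 grown with compound alone and no phage infection; 0% = bacteria with DMSO vehicle only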)", "settings": "absorbance (OD) growth, at 11.9 µM, hits give high values"}, "[3]": {"assay": "growth loss of phage-infected AddAB-carrying E. coli, confirmation, counter-screen for RecBCD inhibitor project, absorbance, E. coli V3065, T4 phage (AID 651984;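 active = mean inhibition above the solvent-only control wells' mean plus 3 SD, cut at about 22% in these data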;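 note: higher means less bacterial growth from phage killing when AddAB is blocked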)", "settings": "E. coli expressing H. pylori AddAB + T4 phage, OD growth; at 11.9 µM; hits give high values; gene 2 mutant T4, recBCD-deleted host"}, "[4]": {"biological_target": "Nuclear receptor subfamily 5 group A member 2 (Homo sapiens) (UniProt O00482)", "sequence (O00482 whole entry, looked up)": "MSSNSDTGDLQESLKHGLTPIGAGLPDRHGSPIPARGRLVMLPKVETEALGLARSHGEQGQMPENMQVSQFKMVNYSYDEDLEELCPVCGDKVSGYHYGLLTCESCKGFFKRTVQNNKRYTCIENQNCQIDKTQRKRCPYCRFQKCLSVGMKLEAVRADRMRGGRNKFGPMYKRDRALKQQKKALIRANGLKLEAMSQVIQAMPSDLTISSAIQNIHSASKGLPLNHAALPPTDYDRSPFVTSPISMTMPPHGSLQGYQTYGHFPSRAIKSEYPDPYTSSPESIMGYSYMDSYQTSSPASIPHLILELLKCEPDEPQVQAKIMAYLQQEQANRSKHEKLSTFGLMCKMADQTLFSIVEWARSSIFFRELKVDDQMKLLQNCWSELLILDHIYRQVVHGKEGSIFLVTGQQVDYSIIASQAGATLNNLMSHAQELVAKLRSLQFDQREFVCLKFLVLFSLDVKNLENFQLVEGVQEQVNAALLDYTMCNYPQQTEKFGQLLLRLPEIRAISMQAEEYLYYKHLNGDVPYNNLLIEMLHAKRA", "assay": "LRH-1 (NR5A2) inverse agonists, retest, confirmation, cell-based, luminescence (AID 651613; in the data active = inhibition above about 42%;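 note: HEK293T cells co-transfected with LRH-1 and StAR promoter luciferase reporter; 0% = vehicle wells and 100% = parental cells lacking receptor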)", "settings": "cell-based LRH-1 luciferase reporter, inverse agonism; at 3.6 µM; hits give high values"}, "[5]": {"biological_target": "Steroidogenic factor 1 (Homo sapiens) (UniProt Q13285)", "sequence (Q13285 whole entry, looked up)": "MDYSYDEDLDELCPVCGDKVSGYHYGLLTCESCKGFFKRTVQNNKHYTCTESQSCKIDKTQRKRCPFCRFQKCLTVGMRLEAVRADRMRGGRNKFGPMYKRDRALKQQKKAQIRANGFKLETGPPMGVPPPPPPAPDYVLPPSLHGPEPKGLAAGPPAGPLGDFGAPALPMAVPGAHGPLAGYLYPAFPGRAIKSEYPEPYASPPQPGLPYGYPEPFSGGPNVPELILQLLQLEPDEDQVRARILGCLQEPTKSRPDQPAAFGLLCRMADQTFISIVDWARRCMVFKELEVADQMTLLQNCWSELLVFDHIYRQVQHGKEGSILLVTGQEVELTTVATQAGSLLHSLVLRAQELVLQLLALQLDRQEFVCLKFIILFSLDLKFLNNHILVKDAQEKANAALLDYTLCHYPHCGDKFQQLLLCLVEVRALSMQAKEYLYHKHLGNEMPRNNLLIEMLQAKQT", "assay": "SF1 (NR5A1) inverse agonists, counter-screen for LRH-1 inverse agonist project, cell-based, luminescence, high throughput (AID 651614; in the data active = inhibition above about 44%;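 note: cells cotransfected with StAR promoter reporter and SF1 expression vector; 0% = vehicle on cells with receptor and 100% = vehicle on cells lacking receptor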)", "settings": "cell-based SF1 luciferase reporter, at 3.6 µM, hits give high values"}, "[6]": {"test_system": "transactivating tegument protein VP16 (Human herpesvirus 1)", "assay": "VP16 transactivation reporter inhibitors, counter-screen for SRC2 inhibitor project, cell-based, luminescence, single concentration (AID 652007)", "settings": "cell-based VP16 transactivation luciferase reporter, at 8.9 µM, hits give high values"}, "[7]": {"biological_target": "Nuclear receptor coactivator 2 (Homo sapiens) (UniProt Q15596)", "sequence (Q15596 whole entry, looked up, the tested form may be a part)": "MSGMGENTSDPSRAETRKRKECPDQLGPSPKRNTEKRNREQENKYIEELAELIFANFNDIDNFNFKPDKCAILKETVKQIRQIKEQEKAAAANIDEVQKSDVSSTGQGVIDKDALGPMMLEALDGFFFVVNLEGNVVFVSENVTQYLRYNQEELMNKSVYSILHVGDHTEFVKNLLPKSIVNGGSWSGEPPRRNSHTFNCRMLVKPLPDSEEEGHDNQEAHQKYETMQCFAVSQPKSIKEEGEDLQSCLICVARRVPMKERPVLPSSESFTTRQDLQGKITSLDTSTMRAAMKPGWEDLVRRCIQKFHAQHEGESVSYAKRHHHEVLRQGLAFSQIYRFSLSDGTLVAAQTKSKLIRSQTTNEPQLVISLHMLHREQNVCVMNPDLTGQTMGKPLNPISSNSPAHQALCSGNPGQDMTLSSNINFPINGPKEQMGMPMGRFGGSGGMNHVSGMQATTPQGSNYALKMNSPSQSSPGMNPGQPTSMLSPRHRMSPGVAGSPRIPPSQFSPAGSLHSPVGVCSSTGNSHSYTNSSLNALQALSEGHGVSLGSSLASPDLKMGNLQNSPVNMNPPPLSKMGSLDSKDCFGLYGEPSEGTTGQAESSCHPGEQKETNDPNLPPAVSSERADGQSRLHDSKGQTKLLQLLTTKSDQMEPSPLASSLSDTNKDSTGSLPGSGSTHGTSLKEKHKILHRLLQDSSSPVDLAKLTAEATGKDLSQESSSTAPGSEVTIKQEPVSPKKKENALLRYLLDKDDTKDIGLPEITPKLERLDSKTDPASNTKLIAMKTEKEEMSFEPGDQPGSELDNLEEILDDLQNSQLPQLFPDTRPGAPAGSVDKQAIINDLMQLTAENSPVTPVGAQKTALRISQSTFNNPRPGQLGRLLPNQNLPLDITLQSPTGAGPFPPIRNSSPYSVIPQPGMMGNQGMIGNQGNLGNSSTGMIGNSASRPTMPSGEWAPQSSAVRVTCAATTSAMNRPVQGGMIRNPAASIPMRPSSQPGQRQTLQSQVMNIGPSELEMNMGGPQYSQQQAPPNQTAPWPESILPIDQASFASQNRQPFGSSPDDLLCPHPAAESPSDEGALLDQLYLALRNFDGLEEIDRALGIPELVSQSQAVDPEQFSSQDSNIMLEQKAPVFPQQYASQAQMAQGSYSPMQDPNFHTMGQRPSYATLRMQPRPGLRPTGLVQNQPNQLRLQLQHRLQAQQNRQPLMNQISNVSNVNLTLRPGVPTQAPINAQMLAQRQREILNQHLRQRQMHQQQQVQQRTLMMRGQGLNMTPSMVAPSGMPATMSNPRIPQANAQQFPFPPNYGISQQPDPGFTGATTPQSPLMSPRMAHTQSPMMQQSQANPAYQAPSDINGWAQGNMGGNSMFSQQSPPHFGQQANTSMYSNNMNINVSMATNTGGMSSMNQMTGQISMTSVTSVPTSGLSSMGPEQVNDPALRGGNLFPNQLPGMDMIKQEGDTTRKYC", "assay": "SRC2 coactivator transcriptional activity inhibitors, confirmation, cell-based, luminescence, HEK293, triplicate (AID 652008;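 active = mean inhibition above 46.5%, the solvent-only control mean plus 3 SD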;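 note: 0% = DMSO-treated cells and 100% = Gossypol at 36 µM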)", "settings": "HEK293 GAL4-SRC2 luciferase reporter, at 8.9 µM, hits give high values"}}, "note": "Unmarked numbers belong to inactive results. The list shows a part of the results. Active and inactive are the calls of the source. Cut-off read from the data, not from the text of the source, unless noted: active = inhibition above about 36%; inactive = the rest."}
{"smiles": "Cc1ccc(NC(=O)Nc2nnc(-c3ccncc3)s2)cc1", "values": [{"measurement": "inhibition", "setting": "[1]", "result": 2.33, "unit": "%"}, {"measurement": "inhibition", "setting": "[2]", "result": 3.97, "unit": "%"}, {"measurement": "inhibition", "setting": "[3]", "result": 9.8, "unit": "%"}]}
{"smiles": "CC1=C(C/C=C(\\C)CCCC(C)CCCC(C)CCCC(C)C)C(=O)c2ccccc2C1=O", "note": "(centres undefined)", "values": [{"measurement": "inhibition", "setting": "[1]", "result": 0.32, "unit": "%"}, {"measurement": "inhibition", "setting": "[2]", "result": 0.53, "unit": "%"}, {"measurement": "inhibition", "setting": "[3]", "result": -1.36, "unit": "%"}]}
{"smiles": "O=C(N/N=C/c1ccc([N+](=O)[O-])o1)c1ccc(O)cc1", "values": [{"measurement": "inhibition", "setting": "[4]", "result": "78.3% (active)"}, {"measurement": "inhibition", "setting": "[5]", "result": "69% (active)"}]}
{"smiles": "Cc1ccc(S(=O)(=O)CC(=O)N(CCCN(C)C)c2nc3ccc(C)cc3s2)cc1", "values": [{"measurement": "inhibition", "setting": "[6]", "result": -1.57, "unit": "%"}, {"measurement": "inhibition", "setting": "[7]", "result": 15.1, "unit": "%"}]}
{"smiles": "COC(=O)c1c(NC(=O)CCCC(=O)O)sc2c1CCCCC2", "values": [{"measurement": "inhibition", "setting": "[6]", "result": 29.6, "unit": "%"}, {"measurement": "inhibition", "setting": "[7]", "result": "53.8% (active)"}]}
{"smiles": "COc1cc(C(=O)NCc2ccncc2)cc(Br)c1OCc1ccccc1", "values": [{"measurement": "inhibition", "setting": "[6]", "result": 0.29, "unit": "%"}, {"measurement": "inhibition", "setting": "[7]", "result": 36.2, "unit": "%"}]}
{"smiles": "CC12CCC(=O)C=C1CCC1C2CCC2(C)C(c3csc(N)n3)CCC12", "note": "(centres undefined)", "values": [{"measurement": "inhibition", "setting": "[6]", "result": 10.2, "unit": "%"}, {"measurement": "inhibition", "setting": "[7]", "result": 24.6, "unit": "%"}]}
{"smiles": "Cc1cccc(C(=O)Nc2ccc(CC(=O)O)cc2)c1", "values": [{"measurement": "inhibition", "setting": "[6]", "result": -2.26, "unit": "%"}, {"measurement": "inhibition", "setting": "[7]", "result": 26.9, "unit": "%"}]}
{"smiles": "CCOC(=O)c1ccc(-c2ccc(N3C(c4ccsc4)=Cc4ccc(F)cc4C3c3c[nH]c4ccc(C#N)cc34)cc2)cc1F", "note": "(centres undefined)", "values": [{"measurement": "inhibition", "setting": "[6]", "result": -3.42, "unit": "%"}, {"measurement": "inhibition", "setting": "[7]", "result": 33.6, "unit": "%"}]}
{"smiles": "Cc1ccc(-c2nc(-c3ccccn3)no2)cc1Cl", "values": [{"measurement": "inhibition", "setting": "[6]", "result": 11.8, "unit": "%"}, {"measurement": "inhibition", "setting": "[7]", "result": 34, "unit": "%"}]}
{"smiles": "Cc1c(CCC(=O)N[C@@H](C)C(=O)O)c(=O)oc2cc3oc4c(c3cc12)CCCC4", "values": [{"measurement": "inhibition", "setting": "[6]", "result": "38.8% (active)"}, {"measurement": "inhibition", "setting": "[7]", "result": "60.1% (active)"}]}
{"smiles": "Cc1ccc(NS(=O)(=O)c2cccc(C(=O)NCCCN3CCCC3=O)c2)cc1", "values": [{"measurement": "inhibition", "setting": "[6]", "result": -1.94, "unit": "%"}, {"measurement": "inhibition", "setting": "[7]", "result": 0.08, "unit": "%"}]}
{"smiles": "COc1ccc(-c2cc(C(=O)O)c(C)o2)cc1OC", "values": [{"measurement": "inhibition", "setting": "[6]", "result": -74, "unit": "%"}, {"measurement": "inhibition", "setting": "[7]", "result": -11.1, "unit": "%"}]}
{"smiles": "COc1cc(C#Cc2c(-c3cncn3C)n(C)c3ccc(-c4ccc(OC)nc4)cc23)cc(OC)c1", "values": [{"measurement": "inhibition", "setting": "[6]", "result": -13.2, "unit": "%"}, {"measurement": "inhibition", "setting": "[7]", "result": -23.7, "unit": "%"}]}
{"smiles": "CC(=O)CCc1ccc(OCCCCN2CCC(Cc3ccccc3)CC2)cc1", "values": [{"measurement": "inhibition", "setting": "[6]", "result": 13.2, "unit": "%"}, {"measurement": "inhibition", "setting": "[7]", "result": 0.94, "unit": "%"}]}
{"smiles": "Cc1ccc2sc(N(CCCN(C)C)C(=O)CCS(=O)(=O)c3ccccc3)nc2c1C", "values": [{"measurement": "inhibition", "setting": "[6]", "result": 1.51, "unit": "%"}, {"measurement": "inhibition", "setting": "[7]", "result": 27.7, "unit": "%"}]}
{"smiles": "CC(C)(CO)CNC(=O)CCc1nnc(-c2ccc(-c3ccccc3)cc2)o1", "values": [{"measurement": "inhibition", "setting": "[6]", "result": 0.83, "unit": "%"}, {"measurement": "inhibition", "setting": "[7]", "result": -13.5, "unit": "%"}]}
{"smiles": "CCCCOc1ccc(C2(C)NC(=O)NC2=O)cc1", "note": "(centres undefined)", "values": [{"measurement": "inhibition", "setting": "[6]", "result": -7.32, "unit": "%"}, {"measurement": "inhibition", "setting": "[7]", "result": -2.28, "unit": "%"}]}
{"smiles": "O=C(N/N=C\\c1cc(Br)c(Br)o1)C1COc2ccccc2O1", "note": "(centres undefined)", "values": [{"measurement": "inhibition", "setting": "[6]", "result": -16.1, "unit": "%"}, {"measurement": "inhibition", "setting": "[7]", "result": -4.84, "unit": "%"}]}
{"smiles": "O=C1N(Cc2cccc(Cl)c2)C[C@@H]2C[C@@H](c3cccc4cccnc34)N3CCC[C@@]123", "values": [{"measurement": "inhibition", "setting": "[6]", "result": -2.19, "unit": "%"}, {"measurement": "inhibition", "setting": "[7]", "result": -23.5, "unit": "%"}]}
{"smiles": "CCOc1ccccc1OCCCCOc1ccccc1F", "values": [{"measurement": "inhibition", "setting": "[6]", "result": -9.29, "unit": "%"}, {"measurement": "inhibition", "setting": "[7]", "result": -12.6, "unit": "%"}]}
{"smiles": "CCCC(O)(CCC)C(=O)NN(C(=O)CCl)c1ccccc1", "values": [{"measurement": "inhibition", "setting": "[6]", "result": 8.55, "unit": "%"}, {"measurement": "inhibition", "setting": "[7]", "result": 30.1, "unit": "%"}]}
{"smiles": "N#Cc1c(N)nc2c(c1N)CC(C(F)(F)F)O2", "note": "(centres undefined)", "values": [{"measurement": "inhibition", "setting": "[6]", "result": -1.62, "unit": "%"}, {"measurement": "inhibition", "setting": "[7]", "result": 12, "unit": "%"}]}
{"smiles": "C[C@@H]1CCN(C2CC2)S(=O)(=O)c2ccc(N3CCC[C@H]3C)cc2O1", "values": [{"measurement": "inhibition", "setting": "[6]", "result": -8.49, "unit": "%"}, {"measurement": "inhibition", "setting": "[7]", "result": -6.67, "unit": "%"}]}
{"smiles": "CN(/C(=N\\S(=O)(=O)c1ccccc1)c1ccccc1)c1ccc(O)cc1", "values": [{"measurement": "inhibition", "setting": "[6]", "result": -3.87, "unit": "%"}, {"measurement": "inhibition", "setting": "[7]", "result": -40.4, "unit": "%"}]}
{"smiles": "Nc1n[nH]c2c1C1(CCCC1)Cc1ccccc1-2", "values": [{"measurement": "inhibition", "setting": "[6]", "result": 1.41, "unit": "%"}, {"measurement": "inhibition", "setting": "[7]", "result": 10, "unit": "%"}]}
{"smiles": "CC1=CC(C)(C)Nc2ccc(OC(=O)C(C)N3C(=O)c4ccccc4C3=O)cc21", "note": "(centres undefined)", "values": [{"measurement": "inhibition", "setting": "[6]", "result": -33.8, "unit": "%"}, {"measurement": "inhibition", "setting": "[7]", "result": 20.7, "unit": "%"}]}
{"smiles": "Cc1ccc(O)c(NC(=O)c2cc([N+](=O)[O-])ccc2Cl)c1", "values": [{"measurement": "inhibition", "setting": "[6]", "result": 8.71, "unit": "%"}, {"measurement": "inhibition", "setting": "[7]", "result": 44.2, "unit": "%"}]}
{"smiles": "CCCN(CCC)Cc1c(C(=O)N/N=C/CCc2ccccc2)nnn1-c1nonc1N", "values": [{"measurement": "inhibition", "setting": "[6]", "result": -6.81, "unit": "%"}, {"measurement": "inhibition", "setting": "[7]", "result": -9.2, "unit": "%"}]}
{"smiles": "COc1ccc(C2CC(c3cccs3)=NN2C(=O)CCl)cc1OC", "note": "(centres undefined)", "values": [{"measurement": "inhibition", "setting": "[6]", "result": "42.5% (active)"}, {"measurement": "inhibition", "setting": "[7]", "result": 6.43, "unit": "%"}]}
{"smiles": "O=C(CCl)Nc1ccc(-c2ccccc2)cc1", "values": [{"measurement": "inhibition", "setting": "[6]", "result": 32.4, "unit": "%"}, {"measurement": "inhibition", "setting": "[7]", "result": "65.6% (active)"}]}
